Here are results for 13 compounds from PubChem BioAssay.

A short description of assay [1]: optical density shifts of acrAB sulA E. coli – strain DRC41, OD650, 48 h, E. coli filamentation inducer project, primary screen (AID 1152).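 Also: E. coli MC1000 strain DRC41 lacking acrAB efflux pump and sulA.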 The following applies: higher = more signal, called active from +8 up or from −8 down.
Assay [2] in a line: probe aLefty1 binding on compound microarray – biochemical, small-molecule microarray, 635/667 nm fluorescence, primary screen (AID 1153).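 Also: score merges spot fluorescence with signal-to-noise ratio from the scanned slide images.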 The following applies: higher = more signal.
Assay [3] in a line: plasmodial surface anion channel blockers, osmotic lysis – cell-based, P. falciparum Indochina, OD700, 1 h, primary screen (AID 1154). The note with it: P. falciparum Indochina infected RBC osmotic lysis, higher = more signal, called active from +8 up or from −8 down.
Assay [4] in a line: plasmodial surface anion channel blockers, osmotic lysis – cell-based, P. falciparum Indochina, OD700, 2 h, primary screen (AID 1155).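 Also: lysis reports solute entry through the parasite surface anion channel PSAC.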 The following applies: P. falciparum Indochina infected erythrocytes, higher = more signal, called active from +8 up or from −8 down.
Assay [5] in a line: changes in parasitized red cell lysis, either direction – P. falciparum Indochina, OD700, 3 h, PSAC antagonist project, primary screen (AID 1156). The note with it: P. falciparum-infected erythrocytes, osmotic lysis, higher = more signal, called active from +8 up or from −8 down.
A short description of assay [6]: plasmodial surface anion channel blockers, osmotic lysis – cell-based, P. falciparum Indochina, OD700, 18 h, primary screen (AID 1157). The following applies: P. falciparum Indochina infected erythrocytes, osmotic lysis OD700, 18 h; higher = more signal, called active from +8 up or from −8 down.
Assay [7] is described as follows: S6 kinase pathway phospho-S6 level changes – cell-based, A549, cytoblot, luminescence, serum-stimulated, primary screen (AID 1158).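 Also: serum-stimulated A549 lung adenocarcinoma cells; signal is phosphorylated S6 detected by cytoblot immunostaining with HRP secondary.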 The note with it: 5 h, higher = more signal.
In assay [8] the target is NADPH oxidase 2 (Homo sapiens) (UniProt P04839). As to the kind of experiment: compounds shifting NOX2 Amplex Red fluorescence – cell-based, HEK293-NOX2, PMA-stimulated, NOX inhibitor project, primary screen (AID 1159). Also: test concentration not given here. The following applies: 45 min, higher = more signal, called active from +8 up or from −8 down.
Chain of NADPH oxidase 2 (Homo sapiens) (P04839 whole entry, looked up): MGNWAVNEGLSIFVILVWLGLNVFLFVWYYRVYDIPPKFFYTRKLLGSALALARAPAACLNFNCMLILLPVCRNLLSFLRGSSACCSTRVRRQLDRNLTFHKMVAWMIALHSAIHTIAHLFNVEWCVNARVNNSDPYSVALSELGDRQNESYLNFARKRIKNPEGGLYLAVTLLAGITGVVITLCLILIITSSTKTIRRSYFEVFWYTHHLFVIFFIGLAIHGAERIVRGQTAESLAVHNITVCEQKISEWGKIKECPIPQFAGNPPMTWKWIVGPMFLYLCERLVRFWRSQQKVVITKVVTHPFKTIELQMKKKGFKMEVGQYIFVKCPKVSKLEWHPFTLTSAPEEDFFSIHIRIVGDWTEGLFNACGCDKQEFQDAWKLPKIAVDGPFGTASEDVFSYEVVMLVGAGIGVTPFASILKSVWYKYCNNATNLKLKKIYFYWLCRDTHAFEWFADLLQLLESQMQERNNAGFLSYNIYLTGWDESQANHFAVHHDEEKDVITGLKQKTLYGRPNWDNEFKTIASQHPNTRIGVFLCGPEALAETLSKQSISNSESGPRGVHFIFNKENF
Assay [9] deals with NADPH oxidase 4 (Homo sapiens) (UniProt Q9NPH5). In words: compounds shifting NOX4 Amplex Red fluorescence – cell-based, HEK293-NOX4, tetracycline-induced, NOX inhibitor project, primary screen (AID 1160). The following applies: HEK293-NOX4, Amplex Red H2O2 fluorescence, 45 min; higher = more signal, called active from +8 up or from −8 down.
Chain of NADPH oxidase 4 (Homo sapiens) (Q9NPH5 whole entry, looked up): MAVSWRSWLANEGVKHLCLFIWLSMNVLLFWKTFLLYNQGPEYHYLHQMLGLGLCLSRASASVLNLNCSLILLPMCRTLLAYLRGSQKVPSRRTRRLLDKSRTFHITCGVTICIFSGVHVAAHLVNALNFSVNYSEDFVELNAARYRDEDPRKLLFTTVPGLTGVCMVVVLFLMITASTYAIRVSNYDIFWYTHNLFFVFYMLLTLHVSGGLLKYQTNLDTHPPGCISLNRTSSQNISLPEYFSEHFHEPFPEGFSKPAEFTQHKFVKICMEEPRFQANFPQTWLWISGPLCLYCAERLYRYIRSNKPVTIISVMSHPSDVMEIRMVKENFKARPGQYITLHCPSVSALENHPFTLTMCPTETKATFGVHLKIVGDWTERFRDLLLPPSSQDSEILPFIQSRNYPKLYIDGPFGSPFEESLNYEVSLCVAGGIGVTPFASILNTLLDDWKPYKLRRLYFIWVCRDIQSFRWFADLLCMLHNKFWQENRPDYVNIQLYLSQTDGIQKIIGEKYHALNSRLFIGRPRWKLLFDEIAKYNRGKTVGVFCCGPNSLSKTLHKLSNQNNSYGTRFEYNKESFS
For assay [10], the target named is NADPH oxidase 5 (Homo sapiens) (UniProt Q96PH1). As to the kind of experiment: compounds shifting NOX5 Amplex Red fluorescence – cell-based, HEK293-NOX5, NOX inhibitor project, primary screen (AID 1161). The following applies: HEK293-NOX5, ionomycin, 45 min, higher = more signal.
Chain of NADPH oxidase 5 (Homo sapiens) (Q96PH1 whole entry, looked up): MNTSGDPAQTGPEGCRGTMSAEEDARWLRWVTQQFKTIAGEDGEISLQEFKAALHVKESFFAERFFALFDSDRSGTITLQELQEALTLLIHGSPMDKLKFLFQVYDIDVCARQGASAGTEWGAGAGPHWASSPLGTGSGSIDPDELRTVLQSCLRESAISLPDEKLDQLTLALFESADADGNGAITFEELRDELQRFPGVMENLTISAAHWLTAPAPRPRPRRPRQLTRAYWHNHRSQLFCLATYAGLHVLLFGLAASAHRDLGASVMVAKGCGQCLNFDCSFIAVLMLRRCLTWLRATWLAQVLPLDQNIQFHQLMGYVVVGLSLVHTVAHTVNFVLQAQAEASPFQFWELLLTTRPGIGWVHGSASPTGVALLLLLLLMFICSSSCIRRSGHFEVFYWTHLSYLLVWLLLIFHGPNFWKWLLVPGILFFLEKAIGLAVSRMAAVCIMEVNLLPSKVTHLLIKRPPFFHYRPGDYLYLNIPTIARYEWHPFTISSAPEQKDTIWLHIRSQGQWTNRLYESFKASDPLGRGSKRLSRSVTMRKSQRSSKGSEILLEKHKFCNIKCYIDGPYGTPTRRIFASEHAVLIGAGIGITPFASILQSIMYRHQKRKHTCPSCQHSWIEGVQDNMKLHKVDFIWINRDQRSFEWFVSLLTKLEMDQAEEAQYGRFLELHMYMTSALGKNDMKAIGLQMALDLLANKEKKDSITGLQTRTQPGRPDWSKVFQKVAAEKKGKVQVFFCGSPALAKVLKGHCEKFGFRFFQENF

Calls of active or inactive are those of the source.

In the case of `CC(C)c1ccc(NN2C(C(O)c3ccccc3)C=CC3C(=O)N(c4ccccc4)C(=O)C32)cc1` (stereo not given), the z-score in [1] was 0.2 (inactive); in assay [3], 4.51 (inactive); in [4], 1.97 (inactive); in assay [5] it was 0.506 (inactive); in assay [6] it was 1.42 (inactive); in [7], -0.396. Also, the results for the z-score in assay [8], in assay [9] and in assay [10] were -0.365 (inactive), -2.49 (inactive) and -2.48, respectively. This compound returned a composite z-score in assay [2] of 0.395.

As for `CC(C)[Si]1(C(C)C)OCc2cc(-c3ccc(-c4ccc(Cl)c(Cl)c4)o3)nc(-c3ccc(Oc4ccccc4)cc3)c21`, the z-score was -1.08 (inactive) in assay [1]; 1.88 (inactive) in assay [3]; 0.352 (inactive) in assay [4]; 0.0032 (inactive) in assay [5]; 0.533 (inactive) in [6]; -0.203 in assay [7]. The values for the z-score in assay [8], in assay [9] and in [10] were -4.58 (inactive), 0.169 (inactive) and -1.54, respectively. Further, the composite z-score in assay [2] was -0.21.

`COC(=O)C(CC#Cc1ccc2c(c1)[C@]1(C(=O)N2)[C@H](c2ccccc2OCCO)N2[C@H](c3ccccc3)[C@H](c3ccccc3)OC(=O)[C@H]2[C@@H]1C(=O)N1CCN(c2ncccn2)CC1)C(=O)OC`: the z-score in [1] is -0.577 (inactive); in [3], 3.02 (inactive); in assay [4], 1.49 (inactive); in [5], 0.928 (inactive); in [6], 0.565 (inactive); in [7], -0.512. Further, the z-score in assay [8] is 0.803 (inactive); in [9], 0.849 (inactive); in assay [10], 2.23. The compound further displayed a composite z-score in assay [2] of -0.0984.

As to `Cc1ccc(S[C@]2(C(=O)NCCN3CCOCC3)CC(=O)N(C(C)C)[C@@H]2c2ccc(CO)cc2I)cc1`, the z-score in [1] was 3.66 (inactive); in assay [3] it was 7.56 (inactive); in [4], 0.308 (inactive); in assay [5] it was 0.651 (inactive); in assay [6], -0.511 (inactive); in assay [7], 1.86. In addition, the values for the z-score in [8], in [9] and in [10] were -0.491 (inactive), -1.24 (inactive) and 1.07, respectively. For the same compound, the composite z-score in assay [2] came to 0.11.

As to `CCCCCCCCCCC(O)C1C=CC2C(=O)N(C)C(=O)C2N1Nc1ccccc1` (stereo not given), the z-score in assay [1] was -2.27 (inactive); in [3], 8.71 (active); in [4], 3.03 (inactive); in [5], 0.156 (inactive); in assay [6], 2.84 (inactive); in assay [7], -1.28. The z-score in assay [8] was -0.433 (inactive); in assay [9], -4.22 (inactive); in assay [10] it was -1.7. In assay [2], this compound showed a composite z-score of -0.206.

`CCCCC(=C=CC[C@@H](O)c1ccccc1OCCO)C[C@@H](O)c1ccccn1`: the z-score is 0.142 (inactive) in assay [1]; 11.3 (active) in [3]; 1.51 (inactive) in [4]; 1.02 (inactive) in assay [5]; 0.894 (inactive) in assay [6]; -0.261 in assay [7]. In addition, the z-score in assay [8] was 1.32 (inactive); in assay [9], -0.281 (inactive); in assay [10] it was -1.41. This compound had a composite z-score in assay [2] of -0.0192.

Turning to `COC(=O)[C@@]1(Cc2ccc(OC)cc2)[C@@H]2[C@@H](CC(=O)[C@H]2CC(=O)C(=O)N(C)C)CN1C(=O)c1ccccc1`, the z-score in assay [1] was -0.715 (inactive); in assay [3], 2.94 (inactive); in [4], 1.08 (inactive); in [5], 0.63 (inactive); in assay [6], 1.45 (inactive); in assay [7], 0.58. The z-score in assay [8] was 0.337 (inactive); in assay [9], 0.898 (inactive); in [10], 0.427. In assay [2], this compound had a composite z-score of 2.12.

Regarding `COC(=O)C(CC#Cc1ccc2c(c1)[C@]1(C(=O)N2)[C@H](C(=O)N2CCCCCCC2)[C@H]2C(=O)O[C@H](c3ccccc3)[C@H](c3ccccc3)N2[C@@H]1c1ccc(OCCO)cc1)C(=O)OC`, the z-score in assay [1] was -0.215 (inactive); in [3], 13.7 (active); in [4], 2.51 (inactive); in [5] it was -5.71 (inactive); in assay [6] it was 0.588 (inactive); in assay [7] it was -0.779. Besides, the z-score in [8] was 0.985 (inactive); in [9], 0.827 (inactive); in assay [10], 1.6. The compound further registered a composite z-score in [2] of 3.14.

`CCCNC(=O)[C@@]1(Sc2ccc(C)cc2)CC(=O)N(Cc2cc(C(F)(F)F)cc(C(F)(F)F)c2)[C@@H]1c1ccc(CO)cc1`: the z-score in [1] was 1.63 (inactive); in [3], 2.74 (inactive); in [4], 0.285 (inactive); in assay [5], 0.25 (inactive); in assay [6], -1.15 (inactive); in assay [7] it was 2.9. The z-score in assay [8] was 0.584 (inactive); in [9], -0.589 (inactive); in [10], 0.207. In [2], this compound yielded a composite z-score of -0.193.

On to `C=CCN1C(=O)[C@@]2(O[C@@H](CCO)[C@H]([Si](C)(C)c3ccc(OC)cc3)[C@H]2C)c2cc(N3CCCCC3=O)ccc21`, for which the z-score was 0.424 (inactive) in assay [1]; 23.8 (active) in assay [3]; 7.85 (inactive) in assay [4]; -0.302 (inactive) in assay [5]; 1.9 (inactive) in assay [6]; 1.44 in assay [7]. Moreover, the z-score in [8] is -1.63 (inactive); in [9] it was -0.258 (inactive); in [10], -0.607. The compound also showed a composite z-score in assay [2] of 0.102.

`O=C(N1CCOCC1)[C@]1(CCS(=O)(=O)c2ccccc2)N=C(c2ccc(OCCCO)cc2)O[C@@H]1c1ccccc1`: the z-score in assay [1] is 0.427 (inactive); in [3], 27.2 (active); in assay [4] it was 20 (active); in [5], 3.43 (inactive); in assay [6], 2.61 (inactive); in assay [7] it was 0.0315. Besides, the z-score in [8] was 0.348 (inactive); in assay [9], 1.72 (inactive); in [10] it was 1.16. The compound further gave a composite z-score in [2] of 0.441.

Regarding `CCN1C(=O)C2CC(=O)C3C(CN(S(=O)(=O)c4ccc(C)cc4)C3c3ccc(C)cc3)C2C1=O` (stereo not given), the z-score is 0.344 (inactive) in assay [1]; 1.04 (inactive) in assay [3]; 0.804 (inactive) in assay [4]; 0.135 (inactive) in [5]; 0.609 (inactive) in assay [6]; -0.0511 in assay [7]. The z-score in [8] is -0.374 (inactive); in [9] it was -0.0929 (inactive); in assay [10], -0.525. Also, the composite z-score in [2] is -0.0967.

In the case of `CO[C@H]1O[C@H](CO)[C@@H](OC(=O)Nc2cccc(F)c2)[C@H](OC(=O)c2cc3ccccc3[nH]2)[C@H]1OC(=O)c1cc2ccccc2[nH]1`, the z-score is 0.378 (inactive) in [1]; 0.694 (inactive) in [3]; -1.02 (inactive) in [4]; -0.0952 (inactive) in [5]; -0.908 (inactive) in [6]; 2.06 in [7]. The z-score was -2.38 (inactive) in [8], -0.453 (inactive) in [9] and -3.81 in [10]. In [2], this compound gave a composite z-score of -0.0412.
